The text below walks through data of the supplement of paper PMC12282887.

± gives the standard deviation of the averaged measurements.

The assay deals with E. coli BW25113 marRABp lux reporter. The experiment in a line: promoter activity interaction Z-score (Lux/OD deviation from empty-vector control); higher = stronger promoter induction by the compound. The protocol: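 E. coli BW25113 (wild type or ΔmarA/ΔsoxS/Δrob) carrying pTU175 luxCDABE promoter reporters was grown in LB in 384-well plates at 37°C with each of 94 compounds at 4 two-fold concentrations, in biological duplicates. Luminescence and OD600 were read every 30 min for 12 h and integrated as AUC over 8 h (0-8 h WT, 1-9 h mutants). Lux AUC was divided by OD AUC; the interaction score is the residual of a Huber robust fit of each promoter against the empty-vector control, then Z-transformed per promoter.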

Take `CC(=O)N[C@H]1[C@@H](O[C@@H]2O[C@H](CC(O)[C@H]3O[C@@H](n4ccc(=O)[nH]c4=O)[C@H](O)[C@@H]3O)[C@H](O)[C@H](O)[C@H]2NC(=O)/C=C/CC(C)C)O[C@H](CO)[C@@H](N)[C@@H]1O` (stereo partly drawn) [Tunicamycin]: the “promoter activity interaction Z-score” value is, setting by setting: (2.6 µg/ml, genetic background: wild type) -0.437 ± 0.048; (2.6 µg/ml, genetic background: ΔmarA) -0.39 ± 0.54; (2.6 µg/ml, genetic background: Δrob) -0.2 ± 0.15; (2.6 µg/ml, genetic background: ΔsoxS) -0.379 ± 0.38; (5.3 µg/ml, genetic background: wild type) -0.455 ± 0.15; (5.3 µg/ml, genetic background: ΔmarA) -0.634 ± 0.41. In addition, the “promoter activity interaction Z-score” value reads like this: (5.3 µg/ml, genetic background: Δrob) -0.284 ± 0.008; (5.3 µg/ml, genetic background: ΔsoxS) -0.282 ± 0.18; (10.6 µg/ml, genetic background: wild type) -0.326 ± 0.14; (10.6 µg/ml, genetic background: ΔmarA) -0.464 ± 0.54; (10.6 µg/ml, genetic background: Δrob) -0.127 ± 0.2; (10.6 µg/ml, genetic background: ΔsoxS) -0.485 ± 0.34. Besides, the “promoter activity interaction Z-score” value runs as follows: (21.1 µg/ml, genetic background: wild type) -0.471 ± 0.16; (21.1 µg/ml, genetic background: ΔmarA) -0.634 ± 0.25; (21.1 µg/ml, genetic background: Δrob) -0.663 ± 0.56; (21.1 µg/ml, genetic background: ΔsoxS) -0.645 ± 0.46.

For `NCCc1c[nH]c2ccc(O)cc12` [Serotonine], the “promoter activity interaction Z-score” value is -0.413 ± 0.011 (13.3 µg/ml, genetic background: wild type); -0.686 ± 0.15 (13.3 µg/ml, genetic background: ΔmarA); -0.419 ± 0.028 (13.3 µg/ml, genetic background: Δrob); -0.41 ± 0.18 (13.3 µg/ml, genetic background: ΔsoxS); -0.214 ± 0.13 (26.6 µg/ml, genetic background: wild type); -0.554 ± 0.18 (26.6 µg/ml, genetic background: ΔmarA). In addition, the “promoter activity interaction Z-score” value is, setting by setting: (26.6 µg/ml, genetic background: Δrob) -0.414 ± 0.15; (26.6 µg/ml, genetic background: ΔsoxS) -0.421 ± 0.26; (53.2 µg/ml, genetic background: wild type) -0.616 ± 0.21; (53.2 µg/ml, genetic background: ΔmarA) -0.71 ± 0.041; (53.2 µg/ml, genetic background: Δrob) -0.479 ± 0.089; (53.2 µg/ml, genetic background: ΔsoxS) -0.523 ± 0.25. Further, the “promoter activity interaction Z-score” value is, setting by setting: (106.3 µg/ml, genetic background: wild type) -0.518 ± 0.15; (106.3 µg/ml, genetic background: ΔmarA) -0.531 ± 0.2; (106.3 µg/ml, genetic background: Δrob) -0.324 ± 0.025; (106.3 µg/ml, genetic background: ΔsoxS) -0.498 ± 0.093.

For the molecule `C[C@]12CC[C@H]3[C@@H](CCC4=CC(=O)CC[C@@]43C)[C@@H]1CC[C@@H]2O` [Testosterone], the “promoter activity interaction Z-score” value is -0.549 ± 0.28 (18 µg/ml, genetic background: wild type); -0.238 ± 0.15 (18 µg/ml, genetic background: ΔmarA); -0.5774 ± 0.0046 (18 µg/ml, genetic background: Δrob); -0.238 ± 0.058 (18 µg/ml, genetic background: ΔsoxS); -0.712 ± 0.027 (36.1 µg/ml, genetic background: wild type); -0.0596 ± 0.21 (36.1 µg/ml, genetic background: ΔmarA). In addition, the “promoter activity interaction Z-score” value is -0.24 ± 0.17 (36.1 µg/ml, genetic background: Δrob); -0.368 ± 0.14 (36.1 µg/ml, genetic background: ΔsoxS); -0.654 ± 0.22 (72.1 µg/ml, genetic background: wild type); -0.0306 ± 0.33 (72.1 µg/ml, genetic background: ΔmarA); -0.303 ± 0.014 (72.1 µg/ml, genetic background: Δrob); -0.398 ± 0.14 (72.1 µg/ml, genetic background: ΔsoxS). The “promoter activity interaction Z-score” value is -0.399 ± 0.038 (144.2 µg/ml, genetic background: wild type); -0.0772 ± 0.21 (144.2 µg/ml, genetic background: ΔmarA); -0.448 ± 0.17 (144.2 µg/ml, genetic background: Δrob); -0.258 ± 0.0049 (144.2 µg/ml, genetic background: ΔsoxS).
